HCV inh: qHTS Assay for Inhibitors of Hepatitis C Virus (HCV) | Huh7.5.1 HCVcc-Cre infection, luciferase reporter, 44 h | Potency, µM (highest dose often 41.8 µM), inactives show at the top dose activity change, negative = inhibition, actives largely listed as inhibitors | hit rate 3.4% among 340,000; active = well fitted inhibition curve with a large enough effect; inconclusive = small, poorly fitted or top-dose-only effect, or another doubt; inactive = no such curve, though single readings can be large or run the other way; also: potency is read from the fitted curve at half-maximal effect
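Infectious HCVcc-Cre (~0.5 moi) was added to cells just after compound, with cells seeded 4 h earlier at 1,000 per well. Luciferase activity after 44 h culture reported infection; substrate was incubated 15 min at room temperature before reading.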
Vaccinia mCherry: qHTS for Stage-Specific Inhibitors of Vaccinia Orthopoxvirus: mCherry Reporter Primary qHTS | Potency, µM (series often up to 36.5 µM), without a hit: at the top dose activity change, negative = inhibition, actives largely listed as inhibitors | AID 720579, 2013 | Vaccinia virus mCherry reporter infection, fluorescence | hit rate 0.63% among 310,000; calls by dose curve; tested in A549 cells; also: potency is read from the fitted curve at half-maximal effect; nearly all actives have a fitted effect of over 35% in size
FMDV inh: High Throughput Screening for Foot and Mouth Disease Virus Antivirals | FMDV antiviral cell-based qHTS | hit rate 1.2% among 410,000 | Potency, µM (top dose mostly 57.9 µM), without a hit: top-dose activity change, negative = inhibition, actives largely listed as inhibitors; calls by dose curve; tested in HEK293T cells; also: read-out not given here; potency is read from the fitted curve at half-maximal effect; nearly all actives have a fitted effect of over 45% in size
Vaccinia Venus: qHTS for Stage-Specific Inhibitors of Vaccinia Orthopoxvirus: Venus Reporter Primary qHTS; AID 720580, 2013; hit rate 0.46% among 330,000; Potency, µM (titrated, usually from 36.5 µM), inactives show at the top dose activity change, negative = inhibition, actives largely listed as inhibitors; Vaccinia virus Venus reporter expression, fluorescence; calls by dose curve; tested in A549 cells; also: potency is read from the fitted curve at half-maximal effect; nearly all actives have a fitted effect of over 30% in size
HCMV inh: qHTS Assay for inhibitors of the human cytomegalovirus (HCMV); HFF cells, HCMV-luciferase reporter, 72 h; stronger effect = lower value; activity change, negative = inhibition, % at 57.5 µM; hit rate 4.5% among 410,000; AID 1259415, 2018; in the data active = activity change below about -60%; inconclusive = no clear call, values can overlap the other calls; inactive = above about -39%
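HFF cells seeded 16 h at 37C, treated with compounds, infected with luciferase-reporter HCMV at MOI 1 PFU/cell; luciferase read at 72 h post infection, normalized to buffer-only and Salinomycin controls.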
Active calls of the source: *; i = inactive; ? = inconclusive; · = no result shown; + = active, no number. Shown are actives, neighbours in structure and some others; about 7.3% of the full set was active somewhere. % is scaled to controls: 0 for no effect and ±100 for the full control effect.

SMILES	HCV inh	Vaccinia mCherry	FMDV inh	Vaccinia Venus	HCMV inh
CC(C(=O)O)n1cc(Cl)cn1 (configuration not stated)	4.5µM*	6%	-4%	-7%	?
CC(C)c1nnc(NC(=O)CCS(=O)(=O)c2nc(-c3cccs3)cc(C(F)(F)F)n2)s1	4%	·	14µM*	·	43
CCN1C(=O)[C@@H]2[C@@H](c3ccc(-c4ccc(OC)cc4)cc3)N3CCC[C@@]3(C(=O)OC)[C@@H]2C1=O	?	-3%	-16%	-12%	-36
CCOc1ccc(C2CC(c3c(O)c4ccccc4oc3=O)=NN2c2ccccc2)cc1OC (configuration not stated)	16%	?	-7%	-18%	-78*
CN1C(=O)C(C(Nc2ccccc2)c2ccccc2)c2ccccc21 (configuration not stated)	·	·	·	·	-4
NC(=O)CN1C(=O)NC2(CCCc3sccc32)C1=O (configuration not stated)	13%	i	21%	-8%	24
C#CCn1c(O)c(N=NC(=O)C(O)c2ccccc2)c2ccccc21 (configuration not stated)	19%	13µM*	20%	?	48
Cc1cc2nc(C(=O)NC3CCCCC3)c(-c3cccc(Br)c3)nc2cc1C	·	·	·	·	28
CCOC(=O)[C@]12Cc3cc(C)ccc3[C@H]1N(CCC(=O)OC)C(=O)c1ccccc12	·	?	14µM*	?	-110*
Cc1ccc(NC(=S)NC(NC(=O)c2ccccc2)C(Cl)(Cl)Cl)c(C)c1 (configuration not stated)	?	?	?	?	-68*
C#CCOCCOCCOCCNc1nc(N2CCN(C(=O)CCCCCCCCCCNC(=O)Cn3cc(C[C@@H](C)O)nn3)CC2)nc(N2CCN(C(=O)CCCCCCCCCCNC(=O)[C@H](CCCCN)n3cc(C[C@@H](C)CC)nn3)CC2)n1	?	?	?	10µM*	·
COc1ccc(-n2c(SC(C)C(=O)Nc3ncc(Cl)cc3Cl)nc3ccccc32)cc1 (configuration not stated)	?	?	-13%	-7%	-85*
COc1ccc(-n2c(SCC(=O)Nc3nccs3)nnc2-c2ccc(Cl)cc2)cc1	-6%	·	12%	·	?
COc1ccc(CNC(=O)CC2C[C@H](C(=O)N3CCOCC3)[C@@]3(CCC4CCCC4)c4[nH]c5ccccc5c4CCN3C2=O)cc1OC (some centres not stated)	7.9µM*	-10%	9%	-13%	-31
COc1ccc(OC)c(/C=C/c2ccc3cccc(O)c3n2)c1	·	·	·	·	-65*
CCc1cccc2c(=O)c(C(=O)NCCN3CCOCC3)c[nH]c12	10µM*	·	3%	·	15
COc1ccc(NC(=O)/C=C\C(=O)N(c2ccc(C(C)C)cc2)C(C(=O)NCc2ccco2)c2ccc(C)cc2)cc1 (configuration not stated)	·	?	-18%	?	-11
COc1ccc(CNc2ccnc(-c3ccccc3Cl)n2)c(OC)c1	·	·	0%	·	·
CCOC(=O)c1c(C)sc2c1N(C(=O)CCl)c1cc(Cl)ccc1S2	?	?	10µM*	-30%	-96*
CCN(C(=O)C12CC3CC(CC(C3)C1)C2)C1CCS(=O)(=O)C1 (configuration not stated)	18%	-16%	-11%	-12%	-24
O=C(Nc1ccc(-c2csc(Nc3ccccc3)n2)cc1)c1cccc(C(F)(F)F)c1	?	?	?	?	-81*
O=C(NCc1ccc2c(c1)OCO2)[C@H]1[C@H](CO)[C@H]2Cn3c(cccc3=O)[C@@H]1N2Cc1ccccc1	·	·	·	·	-9
CCOC(=O)C1CCN(C(=O)c2ccc3nc(-c4ccc(OC)cc4)c(-c4ccc(OC)cc4)nc3c2)CC1	25µM*	·	18%	·	0
COC(=O)c1ccc(COc2cc(O)c3c(c2)OC(C)(C)CC3=O)cc1	-26%	-17%	-21%	-10%	-8
Cn1nc(C(=O)NCc2ccc(F)cc2)c2c1-c1ccccc1S(=O)(=O)C2	14µM*	·	0%	·	-34
SMILES	HCV inh	Vaccinia mCherry	FMDV inh	Vaccinia Venus	HCMV inh
CC(=O)Nc1ccc(S(=O)(=O)Nc2cccc(NC(=O)c3ccco3)c2)cc1	?	-12%	12%	3%	-71*
Cc1ncc(CO)c(/C=N/NC(=S)Nc2ccc(Cl)c(Cl)c2)c1O	14µM*	-19%	-10%	-17%	7
Cc1nc(-c2ccc(C(=O)Nc3ccccc3F)cc2)cs1	?	i	8.9µM*	-16%	-70*
Cn1cnc(S(=O)(=O)N2CCCCN3[C@H](CO)[C@H](c4ccc(C#CC5CC5)cc4)[C@@H]3C2)c1	·	·	·	·	-6
COc1cc(-c2cc3n(C)c(C)c(CCC(=O)NC4CCC(C)CC4)c(=O)n3n2)cc(OC)c1OC (configuration not stated)	·	-13%	10%	-3%	100
COC(=O)c1ccc(NC(=O)CC2C(=O)N(c3ccccc3)C(=O)N2Cc2cccs2)cc1 (configuration not stated)	·	-15%	5%	-2%	6
Cc1ccc(Cn2nnc3c(=O)n(CC(=O)OCc4ccccc4)cnc32)cc1	15%	-9%	-15%	-9%	38
O=C(COc1ccc(C(=O)c2ccccc2)cc1)NC1CCCCCC1	11µM*	-23%	?	-15%	?
CCCC(=O)NC(c1cccc([N+](=O)[O-])c1)c1ccc2cccnc2c1O (configuration not stated)	·	4µM*	0%	?	-98*
COc1ccc(OC)c(-c2nnc3n2N=C(c2ccc(OC)c(OC)c2)CS3)c1	·	·	-11%	·	-67*
COCCNC(=O)c1cc(-c2ccc(-c3ccccc3)cc2)nc2ccccc12	10µM*	?	14%	-19%	-77*
CC1CCCCN1C(=O)CSc1nc2ccccc2nc1Cc1ccc(Cl)cc1 (configuration not stated)	·	-19%	-26%	-4%	-16
C/C(=N\Nc1ccc(S(N)(=O)=O)cc1[N+](=O)[O-])c1ccc2c(c1)OCO2	?	-13%	35µM*	?	?
Cc1cc(-c2nc(-c3ccc(C(C)(C)C)cc3)no2)no1	?	·	14%	·	?
CCn1cc([N+](=O)[O-])c(C(=O)Nc2nc3ccc(OC)cc3s2)n1	?	·	32%	·	-89*
Cc1ccc2[nH]c(=O)c3cc(C(=O)NCc4cccc(Cl)c4)sc3c2c1	·	-4%	-22%	-27%	-17
CC(C)c1nnc(NC(=O)CCC(=O)N2CCN(Cc3ccccc3)CC2)s1	16%	-10%	-19%	-4%	27
COCc1ccc(CN2CCOc3ccc(C4=Cc5ccccc5C4)cc3C2)o1	·	-14%	45%	-9%	·
Nc1ncc(Br)nc1NC1CCOCC1	·	·	·	·	44
CN(Cc1ccccc1)CC(O)COc1ccc(CNCCc2ccncc2)cc1 (configuration not stated)	13µM*	?	-5%	-18%	-21
CC(=O)Nc1ccc(SCC(=O)c2cc(C)n(-c3ccccc3)c2C)cc1	-1%	-17%	14%	-9%	-60*
CCOC(=S)SCC(=O)Nc1nc(C)c(C)s1	?	·	-1%	·	65
COCC(=O)Oc1c(S(=O)(=O)c2ccc(C)cc2)c(C)nn1C(C)(C)C	13%	-9%	-13%	-25%	-71*
O=C1CCN(Cc2ccccc2)CCN1[C@H](COc1ccccc1)Cc1ccccc1	8%	-2%	-15%	-4%	-39
COc1ccccc1N1CCN(CCCNC(=O)C2CCCN(c3ncnc4c3nc3n4CCCCC3)C2)CC1 (configuration not stated)	13µM*	·	?	·	-31

Screens from PubChem.
